The source of these data is PubChem BioAssay (Tox21).

A short description of assay [1]: qHTS assay to identify small molecule antagonists of the glucocorticoid receptor (GR) signaling pathway - cell viability counter screen (AID 720693). Further: nearly all actives have a fitted effect of over 55% in size. A general note: qHTS replaces the single test concentration by a dilution series.
Assay [2] in a line: qHTS assay for identifying genotoxic compounds that show differential cytotoxicity against isogenic chicken DT40 cell lines with known DNA damage response pathways - wild type cell line (AID 743012). Further: nearly all actives have a fitted effect of over 60% in size. Further: potency means the concentration at half of the fitted maximal effect. The method in brief:
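Cells (DT40 wild type, 300/well) are treated with DMSO-dissolved compounds after a ~0.5 h pre-incubation and kept 40 h at 37 C/5% CO2. Viability is then measured by CellTiter-Glo luminescence following 30 min at room temperature.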

The nature of assay [3]: qHTS assay to identify small molecule antagonists of the androgen receptor (AR) signaling pathway - cell viability counter screen (AID 743033; further: nearly all actives have a fitted effect of over 45% in size).
Assay [4] in a line: qHTS assay to identify small molecule antagonists of the androgen receptor (AR) signaling pathway using the MDA cell line - cell viability counter screen (AID 743041; further: nearly all actives have a fitted effect of over 45% in size). Put shortly:
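Same-well cytotoxicity was assessed by CellTiter-Fluor in MDA-kb2 AR-luc cells after 16 h of compound treatment under R1881 agonism.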

The nature of assay [5]: qHTS assay to identify small molecule antagonists of the thyroid receptor (TR) signaling pathway - cell viability counter screen (AID 743064). Further: nearly all actives have a fitted effect of over 50% in size. The method in brief:
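Plate GH3.TRE-Luc cells; incubate 4 h at 37 °C; add compound, then T3 to 1 nM final; incubate 23.5 h; add CellTiter-Fluor; incubate 30 min at 37 °C, 5% CO2; read fluorescence.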

In assay [6] the test system is thyroid hormone receptor (rat, GH3 cells). Put plainly: qHTS assay to identify small molecule agonists of the thyroid receptor (TR) signaling pathway (AID 743066; calls by dose curve).
Assay [7] addresses Estrogen receptor (Homo sapiens) (UniProt P03372). Nature of the assay: qHTS assay to identify small molecule antagonists of the estrogen receptor alpha (ER-alpha) signaling pathway (AID 743069; active means well fitted curve in the direction sought with a large enough effect in the signal ratio in the repeat runs, not every such curve was filed as active; the % refers to the signal ratio). The method in brief:
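Reporter cells (ER-alpha-bla, HEK293 background) are conditioned overnight in stripped-serum medium (2% charcoal-stripped FBS). Compound and 17beta-estradiol exposure runs 18 hr at 37C, 5% CO2.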

Assay [8] is described as follows: qHTS assay to identify small molecule antagonists of the estrogen receptor alpha (ER-alpha) signaling pathway - cell viability counter screen (AID 743074; calls by dose curve;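 further: HEK293 cells carrying ER-alpha-UAS-bla reporter stimulated with 17beta-estradiol; nearly all actives have a fitted effect of over 45% in size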).
The target in assay [9] is Estrogen receptor (Homo sapiens) (UniProt P03372). Put plainly: qHTS assay to identify small molecule agonists of the estrogen receptor alpha (ER-alpha) signaling pathway (AID 743075; calls by dose curve;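 further: HEK293 GripTite cells with ER-alpha and UAS-driven beta-lactamase reporter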).
Estrogen receptor (Homo sapiens), sequence (P03372 whole entry, looked up): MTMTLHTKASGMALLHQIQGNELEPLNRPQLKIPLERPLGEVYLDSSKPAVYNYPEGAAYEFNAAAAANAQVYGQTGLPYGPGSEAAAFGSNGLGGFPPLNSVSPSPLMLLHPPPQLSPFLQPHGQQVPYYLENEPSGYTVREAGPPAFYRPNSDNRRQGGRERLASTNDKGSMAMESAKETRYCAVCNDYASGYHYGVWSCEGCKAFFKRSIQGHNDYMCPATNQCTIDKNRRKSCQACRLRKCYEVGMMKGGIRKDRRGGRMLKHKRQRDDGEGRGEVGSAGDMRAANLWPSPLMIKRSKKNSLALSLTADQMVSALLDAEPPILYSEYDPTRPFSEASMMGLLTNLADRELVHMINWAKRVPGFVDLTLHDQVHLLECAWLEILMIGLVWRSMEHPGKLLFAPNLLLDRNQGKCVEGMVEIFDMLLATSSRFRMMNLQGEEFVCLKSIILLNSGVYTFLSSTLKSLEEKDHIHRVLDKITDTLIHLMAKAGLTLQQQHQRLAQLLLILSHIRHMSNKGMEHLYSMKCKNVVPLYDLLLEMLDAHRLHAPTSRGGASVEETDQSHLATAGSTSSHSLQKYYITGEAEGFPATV
Assay [10] shares this target. Nature of the assay: qHTS assay to identify small molecule agonists of the estrogen receptor alpha (ER-alpha) signaling pathway using the BG1 cell line (AID 743079). Further: nearly all actives have a fitted effect of over 20% in size.
A short description of assay [11]: qHTS assay to identify small molecule antagonists of the estrogen receptor alpha (ER-alpha) signaling pathway using the BG1 cell line (AID 743080; calls by dose curve;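 further: BG1 cells stimulated with 17beta-estradiol alongside compound; series mostly up to about 70 µM; nearly all actives have a fitted effect of over 25% in size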). The method in brief: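 BG1-Luc-4E2 cells (endogenous full-length ER-alpha, stable 4×ERE-luciferase) were starved 5 days in phenol-red-free medium with 10% charcoal-stripped FBS, plated 24 h, then given compound plus 17beta-estradiol for 21.5 h at 37 C; ONE-Glo luminescence read after 30 min.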

The nature of assay [12]: qHTS assay to identify small molecule antagonists of the estrogen receptor alpha (ER-alpha) signaling pathway using the BG1 cell line - cell viability counter screen (AID 743081).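 Further: compound given together with 17beta-estradiol as the ER stimulus; series mostly up to about 70 µM; nearly all actives have a fitted effect of over 45% in size.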
For the next assay, the target named is Aromatase (Homo sapiens) (UniProt P11511). Nature of the assay: qHTS assay to identify aromatase inhibitors (AID 743083). Further: series mostly up to about 70 µM; nearly all actives have a fitted effect of over 55% in size.
Aromatase (Homo sapiens), sequence (P11511 whole entry, looked up): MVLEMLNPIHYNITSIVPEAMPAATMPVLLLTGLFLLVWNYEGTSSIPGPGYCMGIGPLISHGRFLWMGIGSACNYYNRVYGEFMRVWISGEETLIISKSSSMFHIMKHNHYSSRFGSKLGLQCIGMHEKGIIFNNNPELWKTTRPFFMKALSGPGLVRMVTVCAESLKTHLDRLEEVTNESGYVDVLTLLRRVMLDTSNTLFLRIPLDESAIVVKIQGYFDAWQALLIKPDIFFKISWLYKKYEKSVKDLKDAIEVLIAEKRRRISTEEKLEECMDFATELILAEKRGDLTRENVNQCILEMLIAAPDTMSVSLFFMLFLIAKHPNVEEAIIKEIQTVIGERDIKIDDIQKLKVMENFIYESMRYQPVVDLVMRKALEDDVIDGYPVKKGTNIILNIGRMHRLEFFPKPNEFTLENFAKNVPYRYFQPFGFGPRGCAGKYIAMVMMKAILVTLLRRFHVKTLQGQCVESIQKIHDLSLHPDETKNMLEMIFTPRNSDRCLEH
A short description of assay [13]: qHTS assay to identify small molecule antagonists of the thyroid receptor (TR) signaling pathway (AID 743065). Further: nearly all actives have a fitted effect of over 55% in size. Further: potency means the concentration at half of the fitted maximal effect. The method in brief: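 GH3.TRE-Luc rat pituitary cells (two TREs driving luciferase) were dosed with compound, then stimulated with 1 nM T3 (final) for 23.5 h at 37 C. ONE-Glo luminescence was the read-out, with CellTiter-Fluor fluorescence as the cytotoxicity counter-screen.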

Assay [14] is described as follows: qHTS assay for identifying genotoxic compounds that show differential cytotoxicity against isogenic chicken DT40 cell lines with known DNA damage response pathways - Rev3 mutant cell line (AID 743014). Further: nearly all actives have a fitted effect of over 55% in size. Further: potency means the concentration at half of the fitted maximal effect.
Assay [15] is described as follows: qHTS assay for identifying genotoxic compounds that show differential cytotoxicity against isogenic chicken DT40 cell lines with known DNA damage response pathways - Rad54/Ku70 mutant cell line (AID 743015). Further: nearly all actives have a fitted effect of over 60% in size. Further: potency means the concentration at half of the fitted maximal effect.
The target of assay [16] is Androgen receptor (Homo sapiens) (UniProt P10275). Nature of the assay: qHTS assay to identify small molecule antagonists of the androgen receptor (AR) signaling pathway (AID 743035; active means well fitted inhibition curve with a large enough effect in the signal ratio in the repeat runs, not every such curve was filed as active; the % refers to the signal ratio). Put shortly: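 Antagonism is scored as loss of R1881-driven beta-lactamase reporter expression in HEK293 cells carrying the reporter under a UAS element, after 16 h co-treatment at 37C and a 2 h room-temperature FRET substrate read.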
Androgen receptor (Homo sapiens), sequence (P10275 whole entry, looked up): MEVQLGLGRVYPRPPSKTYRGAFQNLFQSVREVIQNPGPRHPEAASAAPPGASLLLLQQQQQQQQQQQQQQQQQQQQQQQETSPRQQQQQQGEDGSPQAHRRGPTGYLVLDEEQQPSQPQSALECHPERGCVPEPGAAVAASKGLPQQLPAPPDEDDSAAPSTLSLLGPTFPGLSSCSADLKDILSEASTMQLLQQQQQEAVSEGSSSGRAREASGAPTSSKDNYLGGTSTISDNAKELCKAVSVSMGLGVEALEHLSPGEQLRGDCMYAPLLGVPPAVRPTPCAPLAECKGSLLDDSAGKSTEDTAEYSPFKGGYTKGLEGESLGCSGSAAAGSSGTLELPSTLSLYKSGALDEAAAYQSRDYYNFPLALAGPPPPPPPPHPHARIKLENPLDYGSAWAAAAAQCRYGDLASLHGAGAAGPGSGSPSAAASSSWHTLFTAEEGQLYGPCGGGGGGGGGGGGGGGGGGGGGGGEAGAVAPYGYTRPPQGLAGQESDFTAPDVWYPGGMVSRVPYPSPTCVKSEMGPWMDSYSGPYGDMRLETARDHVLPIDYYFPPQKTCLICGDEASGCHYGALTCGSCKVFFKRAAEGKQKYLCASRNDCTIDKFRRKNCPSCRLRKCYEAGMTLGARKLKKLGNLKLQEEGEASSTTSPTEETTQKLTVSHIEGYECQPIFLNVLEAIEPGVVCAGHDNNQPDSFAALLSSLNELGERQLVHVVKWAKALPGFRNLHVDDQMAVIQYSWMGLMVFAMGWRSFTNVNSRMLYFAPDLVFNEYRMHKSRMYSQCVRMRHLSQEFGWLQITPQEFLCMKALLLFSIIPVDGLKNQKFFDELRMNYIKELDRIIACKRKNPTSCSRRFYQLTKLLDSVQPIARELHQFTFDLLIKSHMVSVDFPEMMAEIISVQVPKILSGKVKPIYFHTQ

For assay [17] the target is unchanged. Nature of the assay: qHTS assay to identify small molecule agonists of the androgen receptor (AR) signaling pathway (AID 743036; active means well fitted activation curve with a large enough effect in the signal ratio in the repeat runs, with a control signal flat, not every such curve was filed as active; the % refers to the signal ratio). Put shortly:
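Reporter line: GeneBLAzer AR-UAS-bla-GripTite (HEK293). Steps: plate cells, 4 h rest, add compounds, 16 h at 37C, add LiveBLAzer B/G substrate, 2 h at RT, read fluorescence.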

Assay [18] shares this target. Put plainly: qHTS assay to identify small molecule agonists of the androgen receptor (AR) signaling pathway using the MDA cell line (AID 743040; further: nearly all actives have a fitted effect of over 20% in size). The method in brief: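 Human breast carcinoma MDA-kb2 reporter cells (MMTV-luc, AR/GR elements) were treated for 16 h at 37C in 0% CO2 following a 5 h settling period. Signal was quantified by ONE-Glo luminescence.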

Inconclusive results are not listed. Calls of active or inactive are those of the source. Unless noted, the call rests on the fitted dose curve; in most records, active means well fitted curve in the direction sought with a large enough effect in the repeat runs; inconclusive means weak or mixed curves; inactive means no such curve, though single readings can be large; an effect the other way counts as inactive or inconclusive.

For the compound `CCN(CC)CCNC(C(=O)OCCC(C)C)c1ccccc1` (stereo not drawn), the Potency entry in assay [1], in assay [3], in assay [4], in assay [5], in assay [6] and in [7] was “inactive” each time. In addition, the Potency entry (in assay [9]; in [10]; in [11]; in assay [12]; with Aromatase (Homo sapiens)) was “inactive” each time. Besides, the Potency in [2] was 26.6 µM (active). Moreover, the outcome in [8] was inactive.

As to `CCCCCC(CO)CCC` (stereo not drawn), the Potency entry in assay [1], in assay [2], in assay [3], in [5], in [13] and in assay [6] was “inactive” throughout. In the assay with Aromatase (Homo sapiens), the Potency entry was “inactive”. The compound was classed as inactive in assay [8].

With `CCCCCc1ccc(N)cc1`, the Potency result in assay [1], in [2], in [3], in assay [5], in assay [13] and in assay [6] was “inactive” each time. Further, the Potency entry in assay [9], in assay [10] and in [12] was “inactive” each time.

Turning to `O=S(=O)(O)c1ccc(O)c2ncccc12`, the Potency result in assay [1], in assay [14], in assay [15], in assay [3], in [4] and in assay [6] was “inactive” each time. For the same compound, the Potency result (in assay [7]; in [9]; in assay [10]; with Aromatase (Homo sapiens)) was “inactive” each time. In addition, the result in assay [8] was inactive.

With `CN(C)CCCNCCCN`, the Potency entry in assay [1], in [2], in assay [3], in assay [4], in assay [5] and in assay [7] was “inactive” throughout. The Potency result (in assay [11]; in assay [12]; in the assay with Aromatase (Homo sapiens)) was “inactive” in each case. The compound was classed as inactive in assay [8].

`O=C(O)C1CCC(C(=O)O)CC1` (stereo not drawn): the Potency result in [1], in assay [5], in assay [13], in assay [6], in [7] and in [9] was “inactive” in each case. For the same compound, the Potency entry (in [10]; in [11]; in [12]; with Aromatase (Homo sapiens)) was “inactive” throughout. In addition, the values for the Potency in [14] and in assay [15] were 60.9 µM (active) and 68.4 µM (active), respectively. In addition, the outcome in assay [8] was inactive.

On to `COC(Cc1ccccc1)OC`, for which the Potency entry in [1], in [14], in assay [15], in assay [3], in assay [4] and in assay [13] was “inactive” in each case. Moreover, the Potency entry (in [6]; in assay [9]; in [11]; in assay [12]; in the assay with Aromatase (Homo sapiens)) was “inactive” each time. In addition, the outcome in assay [8] was inactive.

Take `CNCC[C@@H](Oc1ccccc1C)c1ccccc1`: the Potency entry in assay [1], in assay [3], in assay [16], in assay [18], in [4] and in assay [7] was “inactive” throughout. Moreover, the Potency result (in [9]; in [10]; in assay [12]; with Aromatase (Homo sapiens)) was “inactive” in each case. Moreover, the Potency in assay [2] is 16.8 µM (active); in assay [13], 23.7 µM (active). In addition, the outcome in assay [17] and in assay [8] was inactive.

In the case of `Cn1c(N)nc2nc[nH]c2c1=O`, the Potency result in assay [1], in assay [14], in assay [3], in assay [4], in assay [5] and in [13] was “inactive” each time. Besides, the Potency entry (in assay [6]; in assay [12]; in the assay with Aromatase (Homo sapiens)) was “inactive” throughout. Further, in assay [8], the call was inactive.

As to `CC[C@H](C)[C@H](N)C(=O)O`, the Potency result in assay [1], in assay [2], in assay [15], in [3], in assay [4] and in [5] was “inactive” each time. Also, the Potency entry in assay [6], in assay [7], in [9], in [10], in assay [11] and in assay [12] was “inactive” throughout. Further, the Potency entry with Aromatase (Homo sapiens) is “inactive”. Further, the result in assay [8] was inactive.

As to `CCCc1ccccc1`, the Potency entry in assay [1], in assay [14], in assay [15], in assay [3], in assay [4] and in assay [5] was “inactive” each time. Moreover, the Potency entry in assay [6], in assay [7], in [9], in assay [10], in [11] and in [12] was “inactive” each time. The Potency result with Aromatase (Homo sapiens) was “inactive”. Also, the outcome in [8] was inactive.
